Test: osmotic lysis modulators in infected erythrocytes, primary screen, PSAC antagonist project, cell-based, P. falciparum Indochina, OD700, 3 h (AID 1156)
Settings: higher = more signal, called active from +8 up or from −8 down

z-score, inactive:
CC(C)C(=C=CC[C@H](O)c1ccccc1OCCO)C[C@H](O)COCc1ccccc1 1.54
CC(C)NC(=O)[C@@]1(c2ccc([N+](=O)[O-])cc2)CC(=O)N(CC23CC4CC(CC(C4)C2)C3)[C@@H]1c1ccc(CO)cc1 1.86
CC(C)=C1C(=O)C(c2ccccc2)=C2CN3C(=O)N(CCc4ccccc4)C(=O)[C@]3(C)[C@H]21 1.63
[N-]=[N+]=Nc1ccccc1[C@H]1OC(c2ccc(OCCCO)cc2)=N[C@@]1(Cc1ccccc1)C(=O)NCC(O)CO (stereo partly specified) 0.849
COCCCNC(=O)[C@@]1(CCS(=O)(=O)c2ccccc2)COC(c2ccc(OCCCO)cc2)=N1 0.764
CC(C)(C)N1CC=CC23O[C@@H]4C=CCOC(=O)[C@@H]4[C@H]2C(=O)N(CCO)[C@@H]3C1=O (stereo partly specified) 0.0221
CN(C)CCCCNC(=O)[C@H]1C[C@H]2C(=O)NCC(=O)N2[C@H]1c1ccc(O)cc1 0.447
CC(C)C(O)C1C=CC2C(=O)NC(=O)C2N1Nc1ccccn1 (stereo unspecified) -0.0484
O=C1C2C=CC(C(O)c3ccc([N+](=O)[O-])cc3)N(Nc3ccccc3F)C2C(=O)N1c1ccccc1 (stereo unspecified) 0.458
CN(C)CCCC[C@@H]1NC(=O)[C@@H]2C[C@H](C(=O)NCCCCCN)[C@H](c3cccc(OCCO)c3)N2C1=O -1.52
CC1CC/C=C\[C@H]2OC34C=CCN(Cc5ccccc5)C(=O)[C@H]3N(CCCCCCO)C(=O)[C@@H]4C2C(=O)O1 (stereo partly specified) 0.731
C=CCC(OC(C)=O)[C@@H]1[C@@H](N(Cc2cccc3ccccc23)C(=O)c2ccc(-c3ccccc3)cc2)c2cc(OCCCO)ccc2N1C(=O)Cc1ccc2ccccc2c1 (stereo partly specified) -0.428
CC(C)NC(=O)[C@@]1(C)c2ccccc2C(=O)N(Cc2ccccc2)[C@H]1c1ccc(CO)cc1 -0.171
COC(=O)[C@@]1(Cc2ccccc2)[C@H]2c3cc(C(=O)N4CCCC4)n(Cc4ccc(OC)c(OC)c4)c3C[C@H]2CN1C(=O)c1ccccc1 2.24
O=C1C[C@@](C(=O)NCc2ccccc2)(c2ccc([N+](=O)[O-])cc2)[C@@H](c2ccc(CO)cc2)N1C1CCCCC1 -0.436
[N-]=[N+]=Nc1ccccc1[C@@H]1OC(c2ccc(OCCCO)cc2)=N[C@]1(CCS(=O)(=O)c1ccccc1)C(=O)NCC(O)CO (stereo partly specified) 1.08
CCOC(=O)C[C@H]1[C@H](OC(=O)c2ccccc2-c2ccccc2)[C@@H](NC(=O)c2ccc3ccccc3c2)c2cc(OCCCO)ccc2N1C(=O)Cc1ccc(OC)cc1 -0.681
CCOC(=O)C[C@H]1[C@H](OC(=O)Cc2ccc3c(c2)OCO3)[C@@H](NC(=O)Cc2ccc(OC)cc2)c2cc(OCCCO)ccc2N1C(=O)Cc1ccc(OC)cc1 -1.02
Cc1ccc(C(C)CC(O)C2C=CC3C(=O)N(C)C(=O)C3N2Nc2ccccc2)o1 (stereo unspecified) 0.684
Cc1ccc(S[C@]2(C(=O)NCC(F)(F)F)CC(=O)N(Cc3ccccc3C(F)(F)F)[C@@H]2c2ccc(CO)cc2)cc1 -0.142
COC(=O)[C@]1(Cc2ccccc2)N=C(c2ccc(OCCCO)cc2)O[C@@H]1c1ccccc1CN=[N+]=[N-] 0.765
COC(=O)C(CC#Cc1ccc2c(c1)[C@]1(C(=O)N2)[C@H](c2ccc(OCCO)cc2)N2[C@H](c3ccccc3)[C@H](c3ccccc3)OC(=O)[C@H]2[C@@H]1C(=O)N1CCCCCCC1)C(=O)OC 0.309
C[C@]1(C(=O)O)c2ccccc2C(=O)N(Cc2cc(F)cc(C(F)(F)F)c2)[C@H]1c1ccc(CO)cc1 -0.992
O=C(NC1CC1)[C@@H]1c2ccccc2C(=O)N(CC23CC4CC(CC(C4)C2)C3)[C@H]1c1ccc(CO)cc1 1.48
COC(=O)[C@@]1(Cc2ccc(OC)cc2)[C@H]2c3cc(C(=O)N4CCCC4)n(CCn4cc([N+](=O)[O-])nc4C)c3C[C@H]2CN1C(=O)c1ccccc1 0.217
CC1CC/C=C\[C@H]2OC34C=CCN(c5ccc6ccccc6c5)C(=O)[C@H]3N(C(C)CO)C(=O)[C@@H]4C2C(=O)O1 (stereo partly specified) 0.927
O=C1C[C@]2(c3ccc([N+](=O)[O-])cc3)C(=O)N(C3CC3)c3cc(CO)ccc3[C@H]2N1C1CCCCC1 -1.35
CCN(CC)c1ccc(N2CC=CC34O[C@@H]5C=CCCOC(=O)C5[C@H]3C(=O)N(C(C)CO)[C@@H]4C2=O)cc1 (stereo partly specified) 0.988
COC(=O)[C@@]1(Cc2ccccc2)[C@H]2c3cc(C(=O)N(C)C)n(CCO)c3C[C@H]2CN1C(=O)c1ccccc1 -0.0157
COc1cc(CO)cc(I)c1O[C@H]1C=C(C(=O)NCCO)C[C@@H](NC2CCCCCC2)[C@@H]1O 3.68
O=C1C2C=CC(C(O)c3cccs3)N(Nc3ccc([N+](=O)[O-])cc3)C2C(=O)N1c1ccccc1 (stereo unspecified) 1.75
CCOC(=O)C[C@H]1[C@H](OC(=O)c2ccccc2-c2ccccc2)[C@@H](NC(=O)C2CCCCC2)c2cc(OCCCO)ccc2N1C(=O)c1ccc2ccccc2n1 -0.192
COC(=O)[C@@]1(Cc2ccc(F)cc2)[C@H]2c3cc(C(=O)N4CCCC4)n(Cc4ccccn4)c3C[C@H]2CN1C(=O)c1ccccc1 0.893
C=C(CCCC)/C(=C/C[C@H](OC(=O)c1ccncc1)c1ccccc1OCCO)c1cc(C(=O)OC)ccc1OC 3.84
O=C(NCc1ccccc1)[C@@H]1c2ccccc2C(=O)N(Cc2cc(C(F)(F)F)cc(C(F)(F)F)c2)[C@H]1c1ccc(CO)cc1 2.48
COc1ccc([Si](C)(C)[C@H]2[C@H](CCO)O[C@@]3(C(=O)N(Cc4ccc(NC(=O)[C@H](C)O)cc4)c4ccccc43)[C@@H]2C)cc1 2.52
